Experimental findings from article PMC11574364 are described below.

Sequence of SF3B4 (Q15427 1-200): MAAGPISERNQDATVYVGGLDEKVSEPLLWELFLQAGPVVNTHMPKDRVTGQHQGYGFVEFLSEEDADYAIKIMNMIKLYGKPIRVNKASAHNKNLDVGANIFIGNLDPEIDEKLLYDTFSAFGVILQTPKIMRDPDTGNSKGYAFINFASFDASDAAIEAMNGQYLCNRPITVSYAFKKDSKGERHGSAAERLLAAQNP

In one assay the target is T1, ANKHD1 (Homo sapiens, UniProt Q8IWZ3).
T1 sequence: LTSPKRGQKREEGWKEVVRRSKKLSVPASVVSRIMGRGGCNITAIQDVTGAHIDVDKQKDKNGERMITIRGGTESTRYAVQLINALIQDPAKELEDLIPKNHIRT
Kind of assay: protein domain microarray probed with biotinylated miRNA; Domain array: 20 mM Tris-HCl pH 7.4, 200 mM KCl, 0.2 mM EDTA, 0.05% NP40, 2 ug/ul heparin, overnight 4 C. ORF array: PBS pH 7.0 with RNase inhibitor, 100 ng RNA; high values mean tight binding. As to conditions: ssRNA.
The sequence AGAGGUAGUAGGUUGCAUAGUU yielded a binding signal of 37.7 ± 0.622 fluorescence intensity.

On to UGAGGUAGUAGGUUGUAUAGUU, for which the binding signal was found to be 21.6 ± 2.06 fluorescence intensity.

In turn, UGAGGUAGUAGGUUGUAUGGUU showed a binding signal of 53.6 ± 1.31 fluorescence intensity.

As to UGAGGUAGUAGGUUGUGUGGUU, the binding signal is 101 ± 1.94 fluorescence intensity.

In the case of CAGUGCAAUGAUGAAAGGGCAU, the binding signal was 27.3 ± 0.926 fluorescence intensity.

Another assay addresses T2, RBM34 (Homo sapiens, UniProt P42696).
T2 sequence: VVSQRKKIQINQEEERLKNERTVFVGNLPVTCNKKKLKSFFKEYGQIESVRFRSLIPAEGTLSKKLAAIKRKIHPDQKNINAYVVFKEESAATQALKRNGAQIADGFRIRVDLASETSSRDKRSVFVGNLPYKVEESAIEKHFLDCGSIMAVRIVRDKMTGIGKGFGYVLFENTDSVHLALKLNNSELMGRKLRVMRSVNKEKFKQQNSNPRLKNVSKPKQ
The description is as above. As to conditions: ssRNA.
AGAGGUAGUAGGUUGCAUAGUU displayed a binding signal of 148 ± 10.7 fluorescence intensity.

In turn, UGAGGUAGUAGGUUGUAUAGUU came in with a binding signal of 40.9 ± 12.8 fluorescence intensity.

On to UGAGGUAGUAGGUUGUAUGGUU, for which the binding signal was determined as 153 ± 25.5 fluorescence intensity.

Consider UGAGGUAGUAGGUUGUGUGGUU, for which the binding signal worked out at 228 ± 3.75 fluorescence intensity.

On to CAGUGCAAUGAUGAAAGGGCAU, for which the binding signal turned out to be 102 ± 9.41 fluorescence intensity.

Another assay addresses SF3B4 (Homo sapiens, UniProt Q15427). The assay is described as above. As to conditions: ssRNA.
AGAGGUAGUAGGUUGCAUAGUU displayed a binding signal of 1440 ± 72.2 fluorescence intensity.

In turn, UAGCUUAUCAGACUGAUGUUGA registered a binding signal of 700 ± 28.6 fluorescence intensity.

Take UGAGGUAGUAGGUUGUAUAGUU: the binding signal is 346 ± 11.8 fluorescence intensity.

Sequence UGAGGUAGUAGGUUGUAUGGUU came in with a binding signal of 638.1 ± 5.52 fluorescence intensity.

Sequence UGAGGUAGUAGGUUGUGUGGUU returned a binding signal of 1290 ± 27 fluorescence intensity.

Turning to CAGUGCAAUGAUGAAAGGGCAU, the binding signal amounted to 1680 ± 98.9 fluorescence intensity.
